Measurements reported in PMC5540273 (PLoS ONE, 2017).

What was measured:
Settings in all cases: concentration: 1 μM, replicates: in singlicate; n = 1
FYN = system: FYN
GAK = system: GAK
GCN2(Kin.Dom.2,S808G) = system: T1, GCN2(Kin.Dom.2,S808G)
T1 construct: gene EIF2AK4

GRK1 = system: GRK1
GRK2 = system: T2, GRK2
T2 construct: gene ADRBK1

GRK3 = system: T3, GRK3
T3 construct: gene ADRBK2

GRK4 = system: GRK4
GRK7 = system: GRK7
GSK3A = system: GSK3A
GSK3B = system: GSK3B
HASPIN = system: T4, HASPIN
T4 construct: gene GSG2

HCK = system: HCK
HIPK1 = system: HIPK1
HIPK2 = system: HIPK2
HIPK3 = system: HIPK3
HIPK4 = system: HIPK4
HPK1 = system: HPK1
HUNK = system: HUNK
ICK = system: ICK
IGF1R = system: IGF1R
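Also: KINOMEscan kinase panel screen.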

SMILES	%Inh (FYN) [%]	%Inh (GAK) [%]	%Inh (GCN2(Kin.Dom.2,S808G)) [%]	%Inh (GRK1) [%]	%Inh (GRK2) [%]	%Inh (GRK3) [%]	%Inh (GRK4) [%]	%Inh (GRK7) [%]	%Inh (GSK3A) [%]	%Inh (GSK3B) [%]	%Inh (HASPIN) [%]	%Inh (HCK) [%]	%Inh (HIPK1) [%]	%Inh (HIPK2) [%]	%Inh (HIPK3) [%]	%Inh (HIPK4) [%]	%Inh (HPK1) [%]	%Inh (HUNK) [%]	%Inh (ICK) [%]	%Inh (IGF1R) [%]
CC(C)c1nc(-c2cccc(NS(=O)(=O)c3c(F)cccc3F)c2)c(-c2ccnc(Nc3ccc(N4CCOCC4)nc3)n2)s1.Cl [GSK1723980]	98.6	91.2	100	9	0	0	0	0	74	15	0	98.3	93.2	57	69	83	55	0	32	0
COc1cc(Nc2ccnc3cc(-c4ccncc4)ccc23)cc(OC)c1OC.Cl [GW494610]	75	84	0	4	0	35	5	0	10	0	40	83	0	0	13	0	0	52	0	0
Cc1cc(-c2c(-c3ccc(F)cc3)ncn2CCCN2CCOCC2)nc(N)n1 [SB-222517]	0	5	0	31	0	4	20	0	0	32	0	27	44	0	18	0	12	0	0	10
Cc1ccc(NC(=O)c2ccc(Cl)c(Cl)c2)cc1-c1ccc(C(=O)Nc2ccncc2)cc1 [GSK1398460]	31	45	8	0	0	24	4	0	6	15	0	9	0	0	17	0	40	25	0	19
CC(C)(C)c1ccc(C(=O)Nc2cn3cc(-n4ccnc4)ccc3n2)cc1	21	0	27	42	51	0	12	21	2	14	7	18	32	28	12	21	0	0	0	0
Cn1cc(-c2cnc(N)c3c(-c4ccc5c(c4)CCN5C(=O)Cc4ccccc4)csc23)cn1 [GSK2593074]	25	11	91.2	0	0	0	7	6	5	0	0	86	21	0	7	0	94	0	100	0
O=C(O)C(F)(F)F.O=c1[nH]ccc2nc(N[C@@H]3CCNC3)nc(Nc3cc(Cl)cc(Cl)c3)c12 [GSK2188764]	52	74	69	92	47	32	86	70	49	19	86	0	27	6	54	0	95.7	0	12	0
CN1CCN(Cc2ccc(NC(=O)Nc3ccc(N(C)c4ccnc(Nc5ccc(CS(C)(=O)=O)cc5)n4)cc3)cc2)CC1.Cl [GW827654]	40	36	17	9	27	21	86	3	4	32	19	47	83	82	91.9	90.9	99.6	0	71	0
O=C(Nc1c(F)cccc1F)c1cc(C(=O)c2ccccc2F)c[nH]1 [GSK1326180]	0	0	0	0	0	35	0	0	10	1	22	0	0	44	0	0	50	24	0	18
